# Screens: PubChem, National Center for Advancing Translational Sciences (NCATS)
# Rows were chosen to be rich in hits. Some 2.3% of all compounds tested hit in one or more screens of this group.
# Tau fibril ThT: blocks human tau fibril formation measured by thioflavin T; recombinant tau K18 P301L, heparin-induced fibrillization, ThT fluorescence; Potency, µM (top dose mostly 57.4 µM), without a hit: at the top dose activity, negative = inhibition, usual class: inhibitors; hit rate 2.1% among 270,000; P10636; further: potency means the concentration at half of the fitted maximal effect; nearly all actives have a fitted effect of over 55% in size
# Target sequence (P10636 561-689 P618L limits assumed): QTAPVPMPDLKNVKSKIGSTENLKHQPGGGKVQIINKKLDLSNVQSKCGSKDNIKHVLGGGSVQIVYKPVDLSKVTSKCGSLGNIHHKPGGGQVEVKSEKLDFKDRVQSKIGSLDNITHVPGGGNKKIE
#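 Recombinant human tau K18 fragment […] carrying P301L, 15 uM unlabeled plus 0.24 uM Alexa 594-labeled, was fibrillized with 20 uM heparin in 100 mM sodium acetate pH 7 for 6 hr at 37 C; 30 uM ThT fluorescence read after 1 hr.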
# FBPA coupling cs: coupling enzyme interference in Giardia aldolase counter-screen. AID 2472. coupling enzyme system counterscreen, AmpLite Red fluorescence. activity change, negative = inhibition, % at 58.2 µM, hits read low. hit rate 0.67% among 290,000; in the data active means activity change below about -30%
#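 Activity here indicates interference with the coupling reaction, not aldolase inhibition. Compounds at 57.5 uM final met coupling enzymes for 10 min at RT; substrate and AmpLite Red detection followed, with a 525/598 nm fluorescence read after 20 min.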
# Tau FP inhib: blocks human tau fibril formation measured by polarization; K18 P301L tau heparin fibrillization, Alexa594 FP, 6 h; hit rate 0.39% among 280,000; Potency, µM (series often up to 57.7 µM), without a hit: top-dose activity, negative = inhibition, hits mostly inhibitors; AID 1468; further: potency means the concentration at half of the fitted maximal effect; nearly all actives have a fitted effect of over 55% in size
#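 FP of Alexa 594-tau after heparin (20 uM) induction. Substrate: human K18 P301L, 15 uM unlabeled, 0.24 uM labeled. Buffer 100 mM sodium acetate pH 7. 6 hr, 37 C.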
# USP1-UAF1 inh: blocks the human USP1/UAF1 deubiquitinase complex; recombinant USP1/UAF1, Ub-Rhodamine cleavage fluorescence; Potency, µM (series often up to 57.1 µM), for inactives: at the top dose activity change, negative = inhibition, actives largely listed as inhibitors; hit rate 0.23% among 390,000; AID 743255; further: potency means the concentration at half of the fitted maximal effect; nearly all actives have a fitted effect of over 60% in size
#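 USP1/UAF1 complex at 1 nM was preincubated with compound for 15 min at room temperature, then Ub-Rho substrate (150nM final) was added. Fluorescence (480/540 nm) was read kinetically, 6 reads every 60 seconds.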
# Tau fluor cs: counter-screen for tau fibril formation inhibitors. tau K18 P301L Alexa594 fluorescence, heparin fibrillization. Potency, µM (titrated, usually from 57.7 µM), without a hit: at the top dose activity change, negative = decrease. hit rate 0.93% among 280,000; further: potency means the concentration at half of the fitted maximal effect; nearly all actives have a fitted effect of over 55% in size
#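 Human tau K18 P301L (15 uM unlabeled, 0.24 uM Alexa 594-labeled) in 100 mM sodium acetate pH 7 with 20 uM heparin, 6 hr at 37 C. ThT 30 uM added, 1 hr ambient; Alexa 594 FP and total fluorescence read at 555/632 nm.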
# Active calls of the source: *; ? = inconclusive; . = no result shown; [ ] = another dose, or the depositor's remark. Unless noted, the call rests on the fitted dose curve; in most records, active means well fitted curve in the direction sought with a large enough effect; inconclusive means small, poorly fitted or top-dose-only effect, or another doubt; inactive means no such curve, though single readings can be large; an effect the other way counts as inactive or inconclusive. On the % scale 0 is the no-effect control and ±100 the full control effect.
SMILES,Tau fibril ThT,FBPA coupling cs,Tau FP inhib,USP1-UAF1 inh,Tau fluor cs
Nc1c(C(=O)N/N=C/c2cccnc2)oc2nc(-c3ccccc3)cc(-c3ccco3)c12,?,-9,1%,51%,-15%
C/C(=C\C(=S)Nc1ccccc1)Nc1cccc2ccccc12,?,-49*,-9%,-19%,-21%
CCOC(=O)c1cnc2ccc(C)cc2c1Nc1ccc(N(CC)CC)cc1,13µM*,.,?,-11%,?
Cc1ccc(C)c(N2CCN(S(=O)(=O)c3ccc4[nH]c5c(c4c3)CCCC5)CC2)c1,-7%,.,-5%,-13%,?
Cc1cc(C)nc(SCC(=O)NC2=NN=C(c3ccc(Br)cc3)CS2)n1,?,-2,?,?,-17%
Cc1ccc(-n2[nH]c(C)c(/C=N/Nc3ccc([N+](=O)[O-])cc3[N+](=O)[O-])c2=O)cc1C,2.2µM*,13,20µM*,3%,4.5µM*[quencher]
COc1cc(/C=N/N=C2/C(=O)Nc3ccccc32)ccc1O,11µM*,0,7%,-23%,?
Cc1ccccc1OCCNc1cc(N2CCNCC2)ccc1[N+](=O)[O-],16µM*,2,?,.,?
NS(=O)(=O)c1ccc(N=Nc2ccc(O)c3ncccc23)cc1,.,-4,.,-24%,.
CC(C)(C)N1C(=O)[C@H]2[C@@H]3[C@H](O)C=CC(=O)[C@H]3CC[C@H]2C1=O,-13%[11.5 µM],2,2%[11.6 µM],.,-15%[11.6 µM]
O=C(O)c1ccc(NC2=C(N3CCOCC3)C(=O)c3ccccc3C2=O)cc1,18µM*,-28,?,28µM*,?
O=C(Cc1ccc(Cl)cc1Cl)Nc1cccc(S(=O)(=O)Nc2ccccc2F)c1,?,2,28µM*,-3%,-18%
Nc1c(C(=O)Nc2ccccc2F)sc2nc(-c3ccco3)ccc12,?,0,0%,?,?
COC(=O)Cc1cc(=O)n2[nH]c(C(F)(F)F)nc2n1,-10%,-34*,5%,-23%,0%
CCCCN1/C(=C/c2cccc[n+]2C)Sc2cc(NC(C)=O)ccc21,.,4,.,-10%,.
COc1ccccc1N(C(C)=O)C1=C(Cl)C(=O)c2ccccc2C1=O,.,.,.,18µM*,.
O=C(CSc1ccccc1)N1CCc2c([nH]c3ccccc23)C1c1ccc(Cl)cc1 (configuration not stated),-1%,.,-4%,0%,-9%
CC(=O)N1c2ccccc2C(=O)C1N(C)c1ccc(C)cc1 (configuration not stated),.,-5,.,-20%,.
COc1ccc(NC(=O)CN(C)S(=O)(=O)c2ccc3nc(C)sc3c2)cc1Cl,-1%,.,-8%,?,-15%
CN(C)S(=O)(=O)Oc1cccc(C(=O)Nc2ccc(Cl)c(Cl)c2)c1,1%,-3,20µM*,?,?
COCOCCn1cc(CN2CCS(=O)(=O)N(Cc3ccc(-c4cccc(CO)c4)cc3)C(C(C)C)C2=O)nn1 (configuration not stated),.,.,.,-11%,.
O=C(c1ccco1)N1CCC2(CC1)CCN(c1cccc(-c3ccccc3)c1)CC2,.,-1,.,.,.
COc1ccc(-c2[nH]c(-c3ccccc3)nc2SCC(=O)NC2CCCC2)cc1,?,-4,?,15%,25µM*[quencher]
Cc1ncoc1C(=O)Nc1ncc([N+](=O)[O-])s1,25µM*,1,?,?,-20%
COc1ccc(-c2noc(-c3nnn(-c4ccc(C(C)C)cc4)c3C)n2)cc1OC,?,.,7%,-20%,-17%
SMILES,Tau fibril ThT,FBPA coupling cs,Tau FP inhib,USP1-UAF1 inh,Tau fluor cs
Cn1c(=O)cnc2cnc(Oc3ccccc3)nc21,.,-1,.,.,.
COC(=O)C1=C(CSc2nc3c(cc2C#N)CN(C)CC3)OC(N)=C(C#N)C1c1ccccc1F (configuration not stated),18µM*,-17,?,?,?
O=[N+]([O-])c1ccc(C2=NN(CCO)C(=Nc3ccc(OC(F)(F)F)cc3)SC2)cc1,14µM*,-1,14%,-15%,?
Cc1nc(-c2ccc(S(=O)(=O)Nc3ccc(C#N)cc3)cc2)co1,2%,.,2%,-8%,-7%
CN1CCN(C(=O)c2sc(=S)n(-c3ccccc3)c2N)CC1,?,-48*,?,-8%,-15%
Cc1nn(-c2cccc(Cl)c2)c2c1C(c1ccncc1)C(C#N)=C(N)O2 (configuration not stated),?,6,-4%,-20%,?
COC(=O)C(C)Sc1nnc2cc(C)c3cc(C)cc(C)c3n12 (configuration not stated),-11%,.,-3%,-15%,-11%
Cc1ccc(C(C[N+](=O)[O-])c2c(-c3ccccc3O)[nH][nH]c2=O)cc1 (configuration not stated),18µM*,-6,?,?,-22%
CCc1ccc[n+](-c2[nH]c(=O)sc2/C=N/NC([S-])=Nc2ccccc2)c1,25µM*,0,?,?,-25%
O=c1cc(-c2ccccc2O)oc2cc(O)ccc12,-7%,5,-16%,.,-8%
Cc1ccc(NS(=O)(=O)c2ccc3nc(-c4ccccc4)[nH]c3c2)cc1Cl,?,.,10µM*,-10%,?
O=c1ccc2[n+]([O-])c3ccc(O)cc3oc-2c1,13µM*,1,32%,-21%,2µM*[fluorescent]
Nc1c(N=Nc2ccc(-c3ccc(N=Nc4cc(S(=O)(=O)O)c5ccccc5c4N)cc3)cc2)cc(S(=O)(=O)O)c2ccccc12,1.1µM*,-12,-15%,.,-7%
CC1CCCCN1C(=O)Cn1ncc2c3ccccc3n(Cc3ccccc3F)c2c1=O (configuration not stated),0%,.,-1%,-15%,2%
COc1ccc(OCC(=O)NCc2ccc3c(c2)CCN3C(=O)c2cccc(C)c2)cc1,-13%,.,5%,-22%,-4%
CCc1ccc(NS(=O)(=O)c2ccc3[nH]c4c(c3c2)CCCCCC4)cc1,18%,.,?,?,?
COc1cccc(N2C(=O)C(CC(=O)Nc3ccccc3)N(CCc3sccc3C)C2=O)c1 (configuration not stated),-5%,.,?,-21%,?
CC(=O)N1N=C(c2ccc(C)cc2)OC1c1ccc(Br)cc1 (configuration not stated),7%,6,-2%,-12%,11%[2.34 µM]
Cc1cc(SCC(=O)N/N=C/c2ccc(O)cc2O)c(C)cc1Br,?,1,-7%,-22%,16µM*[quencher]
CN(C)c1ccc(/C=C/c2cc[n+](C)cc2)cc1,4µM*,-2,?,-17%,14µM*[fluorescent]
COc1cccc(NC(=O)Cc2ccccc2)c1,-13%,-1,3%,-8%,-6%
COc1ccc(OC2C=CC(c3ccccc3)OC2CO)cc1 (configuration not stated),-12%[11.5 µM],1,-6%[11.6 µM],.,-17%[11.6 µM]
CC(C)/C=C1\CC/C(=C\c2ccc(N(C)C)cc2)C1=O,2µM*,-1,19%,-13%,16%
CCCSc1ncc(Cl)c(C(=O)Nc2sc3c(c2C(N)=O)CCCC3)n1,-7%,.,-8%,-13%,-12%
CCOC(=O)c1cc(NC(=O)Nc2ccccc2Cl)c(C)nc1C,8%,1,?,1%,-22%
